Reference: PubChem BioAssay (Tox21)
Results filed as inconclusive are left out. Calls of active or inactive are those of the source. Unless noted, calls come from the whole dose curve.

Assays:
[1] = Nuclear factor erythroid 2-related factor 2/antioxidant responsive element (Nrf2/ARE) small molecule agonists: qHTS cell viability counter screen in human keratinocytes (AID 1919968; active = well fitted curve in the direction sought with a large enough effect in the repeat runs; an effect the other way counts as inactive or inconclusive; note: nearly all actives have a fitted effect of over 55% in size)
Method in brief: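 Measured as CellTiter-Fluor fluorescence, this readout tracks cytotoxicity in the same wells as the ARE-luciferase screen. HaCaT reporter cells (1,500/well) received compounds after a 5 h pre-incubation and were exposed for 23 h.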

[2] = Nuclear factor erythroid 2-related factor 2/antioxidant responsive element (Nrf2/ARE) small molecule agonists: luciferase reporter gene qHTS assay in human keratinocytes (AID 1919969); note: nearly all actives have a fitted effect of over 35% in size
[3] = target: KiSS-1 receptor (Homo sapiens) (UniProt Q969F8); assay: Human kisspeptin (KISS1R) small molecule agonists, calcium flux assay in KISS1R-HEK293 cells (AID 1920064; active = well fitted curve in the direction sought with a large enough effect in the repeat runs; an effect the other way counts as inactive or inconclusive)
Chain of KiSS-1 receptor (Homo sapiens) (Q969F8 whole entry, looked up): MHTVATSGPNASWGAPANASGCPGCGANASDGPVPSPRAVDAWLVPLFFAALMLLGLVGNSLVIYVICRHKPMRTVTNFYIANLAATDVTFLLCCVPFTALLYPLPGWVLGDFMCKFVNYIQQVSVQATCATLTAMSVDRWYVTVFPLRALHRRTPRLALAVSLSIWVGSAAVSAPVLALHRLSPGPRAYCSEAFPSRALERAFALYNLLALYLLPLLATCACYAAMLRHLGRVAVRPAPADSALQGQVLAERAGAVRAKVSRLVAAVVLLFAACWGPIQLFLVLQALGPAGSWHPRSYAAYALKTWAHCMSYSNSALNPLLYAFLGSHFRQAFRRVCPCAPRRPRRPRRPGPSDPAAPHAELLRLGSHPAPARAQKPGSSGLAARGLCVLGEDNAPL
Method in brief: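 Measures KISS1R agonism through calcium-sensitive dye fluorescence in stably transfected HEK293 cells, read for 3 min after pin-tool compound delivery; 15-point titrations in triplicate.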

[4] = G protein-coupled receptor (GPCR) small molecule agonists, calcium flux assay: HEK293 wild type cell line counter screen (AID 1920065)
Method in brief: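 Readout: fluorescence at 480 nm excitation/540 nm emission, sampled at 1 s intervals for 3 min. Cells had been cultured 18 h, then dye-loaded 1 h at 37 C before compound or ATP addition.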

[5] = p53 small molecule agonists, cell-based qHTS assay with human liver microsomes: qHTS cell viability counter screen (AID 1963579); note: nearly all actives have a fitted effect of over 45% in size
Method in brief: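 Metabolic activation used human liver microsomes and NADPH, both 0.5 mg/mL final, over 16 hours at 37 C on p53RE-bla cells (4,000/well). Cytotoxicity measured by CellTiter-Glo luminescence, 30 min at room temperature.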

[6] = p53 small molecule agonists, cell-based qHTS assay with rat liver microsomes: qHTS cell viability counter screen (AID 1963580); note: nearly all actives have a fitted effect of over 45% in size
Method in brief: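 In HCT-116 cells carrying a p53 response element-bla reporter, compounds were metabolically activated in situ by rat liver microsomes with NADPH over 16 h. Cell ATP content then served as the cytotoxicity measure.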

[7] = p53 small molecule agonists, cell-based qHTS assay: qHTS cell viability counter screen (AID 1963581); note: nearly all actives have a fitted effect of over 45% in size
Method in brief: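 In the same plates used for the p53 bla reporter, HCT-116 cells given compounds for 16 h at 37 C received CellTiter-Glo; luminescence was recorded 30 min later at room temperature.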

[8] = target: 5-hydroxytryptamine receptor 2A (Homo sapiens) (UniProt P28223); assay: 5-hydroxytryptamine receptor 2A (HTR2A) small molecule antagonists, cell-based qHTS assay (AID 1963586); note: nearly all actives have a fitted effect of over 45% in size
Chain of 5-hydroxytryptamine receptor 2A (Homo sapiens) (P28223 whole entry, looked up): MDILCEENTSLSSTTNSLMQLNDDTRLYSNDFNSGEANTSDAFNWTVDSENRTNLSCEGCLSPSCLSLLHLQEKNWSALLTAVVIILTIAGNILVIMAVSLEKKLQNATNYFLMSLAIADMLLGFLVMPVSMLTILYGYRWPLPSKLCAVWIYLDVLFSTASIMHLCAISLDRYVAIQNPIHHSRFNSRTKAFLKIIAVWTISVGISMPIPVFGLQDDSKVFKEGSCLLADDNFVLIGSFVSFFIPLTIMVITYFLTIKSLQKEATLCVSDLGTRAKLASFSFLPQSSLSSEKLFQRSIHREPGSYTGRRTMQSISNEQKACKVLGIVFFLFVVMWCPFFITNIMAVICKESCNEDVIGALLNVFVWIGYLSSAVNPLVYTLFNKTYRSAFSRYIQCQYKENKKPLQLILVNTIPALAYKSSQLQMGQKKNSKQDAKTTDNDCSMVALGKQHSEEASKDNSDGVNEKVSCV
Method in brief: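 Antagonist-mode intracellular calcium assay: DOI (4 nM) added after 5 min compound pre-incubation at room temperature to dye-loaded HTR2A-CHO cells. Fluorescence followed for 3 min, sampled every second.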

[9] = target: 5-hydroxytryptamine receptor 2A (Homo sapiens) (UniProt P28223); assay: 5-hydroxytryptamine receptor 2A (HTR2A) small molecule agonists, cell-based qHTS assay (AID 1963587); note: nearly all actives have a fitted effect of over 30% in size
Method in brief: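 HTR2A-CHO cells, plated 18 h at 37 C/5% CO2, dye-loaded 1 h at 37 C; compounds in DMSO added by pin tool (agonist mode). Intracellular calcium flux read as kinetic fluorescence on FDSS over 2 min at 1 s intervals.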

[10] = target: Muscarinic acetylcholine receptor M1 (Homo sapiens) (UniProt P11229); assay: Cholinergic receptor muscarinic 1 (CHRM1) small molecule antagonists, cell-based qHTS assay (AID 1963588); note: nearly all actives have a fitted effect of over 40% in size
Chain of Muscarinic acetylcholine receptor M1 (Homo sapiens) (P11229 whole entry, looked up): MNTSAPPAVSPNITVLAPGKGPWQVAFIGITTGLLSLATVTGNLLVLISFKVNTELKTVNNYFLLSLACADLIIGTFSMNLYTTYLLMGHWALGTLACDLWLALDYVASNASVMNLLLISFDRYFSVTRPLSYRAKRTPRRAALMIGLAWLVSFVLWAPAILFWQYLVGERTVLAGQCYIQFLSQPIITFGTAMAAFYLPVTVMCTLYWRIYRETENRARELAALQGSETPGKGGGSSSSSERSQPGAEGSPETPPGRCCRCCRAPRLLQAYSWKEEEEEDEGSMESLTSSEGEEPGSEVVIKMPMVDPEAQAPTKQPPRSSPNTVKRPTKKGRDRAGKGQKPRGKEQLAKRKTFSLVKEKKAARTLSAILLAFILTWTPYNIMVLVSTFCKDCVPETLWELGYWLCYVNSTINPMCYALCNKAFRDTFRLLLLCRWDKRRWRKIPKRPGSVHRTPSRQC
Method in brief: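 CHRM1-CHO calcium-flux assay, antagonist mode. Cells were seeded 18 h, dye-loaded 1 h at 37 C and given compound for 5 min at RT, then acetylcholine was added at 50nM. FDSS fluorescence was read 3 min; 15 concentrations, three runs.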

[11] = target: Muscarinic acetylcholine receptor M1 (Homo sapiens) (UniProt P11229); assay: Cholinergic receptor muscarinic 1 (CHRM1) small molecule agonists, cell-based qHTS assay (AID 1963589); note: nearly all actives have a fitted effect of over 35% in size
Method in brief: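 Each compound was tested at 15 concentrations across three independent runs on dye-loaded CHO cells stably expressing human CHRM1, reading intracellular calcium fluorescence kinetically at 1 sec intervals.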

[12] = cAMP Responsive Elements (CRE) small molecule agonists, cell-based qHTS assay (AID 1963590)
Method in brief: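 Cell line: CRE-bla HEK 293T; medium DMEM/10% dialyzed FBS/0.1 mM NEAA/1 mM pyruvate/25 mM HEPES; 3 h compound exposure; beta-lactamase FRET readout after 2 h substrate loading at RT.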

[13] = cAMP Responsive Elements (CRE) small molecule antagonists, cell-based qHTS assay (AID 1963591; active = well fitted inhibition curve with a large enough effect in the signal ratio in the repeat runs, not every such curve was filed as active; the % refers to the signal ratio)
Method in brief: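 Inhibition of NKH477-driven (0.25 uM final) CRE-beta-lactamase signal in HEK293T cells, 3 h compound exposure at 37 °C, detected by FRET substrate fluorescence.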

[14] = target: Beta-2 adrenergic receptor (Homo sapiens) (UniProt P07550); assay: Adrenergic beta2 receptor (ADRB2) small molecule antagonists, cell-based qHTS assay (AID 1963592); note: series mostly up to about 92 µM; nearly all actives have a fitted effect of over 50% in size
Chain of Beta-2 adrenergic receptor (Homo sapiens) (P07550 whole entry, looked up): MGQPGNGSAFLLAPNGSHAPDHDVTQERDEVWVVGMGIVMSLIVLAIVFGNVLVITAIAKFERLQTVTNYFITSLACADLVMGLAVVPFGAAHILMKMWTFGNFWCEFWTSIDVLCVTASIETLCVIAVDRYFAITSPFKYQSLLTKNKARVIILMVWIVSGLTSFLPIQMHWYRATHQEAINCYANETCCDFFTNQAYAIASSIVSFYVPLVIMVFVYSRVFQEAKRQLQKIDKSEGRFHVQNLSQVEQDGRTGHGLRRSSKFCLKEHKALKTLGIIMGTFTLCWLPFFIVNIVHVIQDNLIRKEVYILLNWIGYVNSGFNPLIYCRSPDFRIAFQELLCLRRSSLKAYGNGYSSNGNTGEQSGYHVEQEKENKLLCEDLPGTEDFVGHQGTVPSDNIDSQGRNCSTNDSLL
Method in brief: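 Cells (CHO, stable ADRB2 overexpression) incubated 18-20hr at 37C; compounds added from DMSO; agonist mix (1nM isoproterenol, 100uM IBMX, 25uM Ro-20-1724) added; 0.5hr RT; d2-cAMP and anti-cAMP-cryptate added; 1hr RT; 665/615 nm read.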

[15] = target: Beta-2 adrenergic receptor (Homo sapiens) (UniProt P07550); assay: Adrenergic beta2 receptor (ADRB2) small molecule agonists, cell-based qHTS assay (AID 1963593);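 note: CHO cells stably overexpressing human ADRB2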
Method in brief: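 CHO cells stably over-expressing ADRB2 were plated overnight at 37C, then dosed with compounds plus a stimulation mix containing 100uM IBMX and 25uM Ro-20-1724 for 0.5hr at room temperature. cAMP was measured by HTRF competition, 1hr.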

[16] = target: D(2) dopamine receptor (Homo sapiens) (UniProt P14416); assay: Dopamine D2 receptor (DRD2) small molecule agonists, cell-based qHTS assay (AID 1963594); note: nearly all actives have a fitted effect of over 35% in size
Chain of D(2) dopamine receptor (Homo sapiens) (P14416 whole entry, looked up): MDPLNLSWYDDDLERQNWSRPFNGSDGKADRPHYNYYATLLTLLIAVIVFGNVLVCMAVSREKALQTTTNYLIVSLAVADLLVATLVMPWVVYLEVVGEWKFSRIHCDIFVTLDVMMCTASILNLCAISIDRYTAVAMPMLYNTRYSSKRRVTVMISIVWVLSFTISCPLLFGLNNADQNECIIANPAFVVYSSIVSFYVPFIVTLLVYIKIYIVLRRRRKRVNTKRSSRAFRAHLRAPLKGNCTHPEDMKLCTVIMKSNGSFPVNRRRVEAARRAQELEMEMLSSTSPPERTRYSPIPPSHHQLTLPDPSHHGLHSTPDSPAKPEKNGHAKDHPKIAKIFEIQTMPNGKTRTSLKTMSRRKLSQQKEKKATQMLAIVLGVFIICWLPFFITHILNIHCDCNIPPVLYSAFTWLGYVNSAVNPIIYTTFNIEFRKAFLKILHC
Method in brief: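 HEK293 cells stably expressing DRD2 were cultured 24 h at 37 C, then given Ro20-1724 (0.1 mM final) and compounds for 10 min at room temperature. NKH477 (200nM) was then added for 30 min. cAMP was read by HTRF.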

[17] = p53 small molecule agonists, cell-based qHTS assay with human liver microsomes (AID 1963577);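 note: p53 response element beta-lactamase reporter cells with liver microsomes plus NADPH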
Method in brief: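 With metabolic activation: human liver microsomes (0.5 mg/mL final) plus NADPH (0.5 mg/mL final) added alongside compounds to p53RE-bla cells; 16 h 37 C exposure; beta-lactamase read by LiveBLAzer fluorescence.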

[18] = p53 small molecule agonists, cell-based qHTS assay with rat liver microsomes (AID 1963578)
Method in brief: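 Metabolic activation by rat liver microsomes and NADPH, each 0.5 mg/mL final, added right after compounds to p53RE-bla reporter cells (4,000/well, plated 5 h earlier). 16 h at 37 C, then LiveBLAzer substrate for 2 h at room temperature in the dark; fluorescence read-out.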

[19] = p53 small molecule agonists, cell-based qHTS assay (AID 1963582; active = well fitted activation curve with a large enough effect in the signal ratio in the repeat runs, not every such curve was filed as active; the % refers to the signal ratio)
Method in brief: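 Compounds are pin-transferred in DMSO onto p53RE-bla cells and incubated 16 h at 37 C. The B/G FRET beta-lactamase substrate is then applied for 2 h at RT and fluorescence recorded.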

[20] = target: D(2) dopamine receptor (Homo sapiens) (UniProt P14416); assay: Dopamine D2 receptor (DRD2) small molecule antagonists, cell-based qHTS assay (AID 1963595; active = well fitted inhibition curve with a large enough effect in the signal ratio in the repeat runs, with a control signal flat; the % refers to the signal ratio)
Method in brief: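 Human DRD2 antagonist qHTS measuring cAMP by HTRF. The cells are exposed to compound for 10 min, then to NKH477 (200 nM) and quinpirole (12 nM) for 30 min at RT, with Ro20-1724 (0.1 mM) present throughout.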
% is set by controls: 0 for no effect and ±100 for the full control effect.

CCCCCCCCCCCC(=O)N(C)CC(=O)O
inactive: Potency [1] | activity, positive = activation [2] 0.794% [at 8.39 µM] | Potency [3] | Potency [4] | Potency [5] | Potency [6] | Potency [7] | Potency [8] | Potency [9] | Potency [10] | activation [11] -0.383% [at 6.97 µM] | activation [12] -0.74% [at 8.39 µM] | activity change, negative = inhibition [13] 5.29% [at 8.39 µM] | Potency [14] | Potency [15] | Potency [16]

CSc1cnccn1
inactive: Potency [1] | Potency [2] | Potency [3] | Potency [17] | Potency [18] | Potency [5] | Potency [6] | Potency [7] | Potency [19] | Potency [8] | Potency [9] | Potency [10] | Potency [11] | Potency [12] | Potency [13] | Potency [14] | Potency [16] | Potency [20]

NS(=O)(=O)c1cc2c(cc1Cl)NC(CC1CCCC1)NS2(=O)=O (configuration not stated)
inactive: Potency [1] | Potency [2] | Potency [3] | Potency [4] | Potency [17] | Potency [18] | Potency [5] | Potency [6] | Potency [7] | Potency [8] | Potency [9] | Potency [10] | Potency [11] | Potency [12] | Potency [13] | Potency [14] | Potency [15] | Potency [16]

C=C[C@H]1CN2CC[C@H]1C[C@@H]2[C@@H](O)c1ccnc2ccc(OC)cc12
inactive: Potency [1] | Potency [2] | Potency [3] | Potency [4] | Potency [5] | Potency [6] | Potency [7] | Potency [8] | Potency [10] | Potency [11] | Potency [12] | Potency [13] | Potency [14] | Potency [15] | Potency [16] | Potency [20]

COc1cc(C(=O)N2CCOCC2)cc(OC)c1OC
inactive: Potency [1] | Potency [2] | Potency [3] | Potency [4] | Potency [17] | Potency [18] | Potency [5] | Potency [7] | Potency [19] | Potency [8] | Potency [9] | Potency [10] | Potency [11] | Potency [12] | Potency [13] | Potency [14] | Potency [15] | Potency [16] | Potency [20]

CC(C)(c1cc(Br)c(OCC(Br)CBr)c(Br)c1)c1cc(Br)c(OCC(Br)CBr)c(Br)c1 (configuration not stated)
inactive: Potency [1] | Potency [2] | Potency [3] | Potency [4] | Potency [17] | Potency [18] | Potency [5] | Potency [6] | Potency [7] | Potency [8] | Potency [9] | Potency [10] | Potency [11] | Potency [12] | Potency [13] | Potency [14] | Potency [15] | Potency [16] | Potency [20]

C[Si]1(C)O[Si](C)(C)O[Si](C)(C)O[Si](C)(C)O[Si](C)(C)O1
inactive: Potency [1] | Potency [2] | Potency [3] | Potency [4] | Potency [17] | Potency [5] | Potency [6] | Potency [7] | Potency [19] | Potency [8] | Potency [9] | Potency [12] | Potency [13] | Potency [14] | Potency [16] | Potency [20]
